Several values for one entry are separate records, joined by “and”; a condition that tells them apart may be missing. Identical values can stand only once. Results filed as inconclusive are left out. More than one record can exist for a structure, and the calls need not agree. Activity calls are given as the source filed them. How the source made its calls, unless noted: active means hit-call score of the fitted dose curve at least 0.9, where 1 is the maximum; inconclusive means response in the unintended direction; inactive means score below 0.9.

Experiment [1] in a line: CCTE_Simmons_CellTiterGLO_HEK293T: Viability Assessment in CCTE's Assays for Thyroperoxidase (TPO) Inhibition, Simmons Lab (AID 2283665).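 On AC50: cells exposed to compound for 24 h before readout; actives reduce ATP signal below DMSO vehicle meaning cytotoxicity.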 In short, it runs like this: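 Luminescent ATP readout (CellTiter-Glo, 20 min at room temperature) after 24 hr exposure of HEK293T cells to 5 nM–87.5 uM final compound; signal loss relative to DMSO vehicle indicated cytotoxicity; dichlone titrated as positive control.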

Experiment [2] in a line: Tanguay_ZF_120hpf_TR_legacy: (Legacy) Oregon State University Tanguay Lab 120 Hour Post-fertilization zebrafish Assay for Touch Response (AID 2283667). In outline: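 Readout is presence or absence of touch response in 120 hpf zebrafish larvae, assessed by brightfield observation after continuous static exposure at 28C. Final vehicle was 0.64% (vol/vol) DMSO.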
The nature of experiment [3]: Tanguay_ZF_120hpf_ActivityScore_legacy: (Legacy) Oregon State University Tanguay Lab 120 Hour Post-fertilization zebrafish Assay Score for Activity (AID 2283742).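 On AC50: dechorionated Tropical 5D wild-type zebrafish embryos held singly per well; static exposure from 6 hpf until 120 hpf at 28 °C.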 In short, it runs like this: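 In this whole-embryo screen, dechorionated zebrafish were exposed from 6 hpf until 120 hpf at 28C under a 0.64% DMSO vehicle. Developmental malformations and death were recorded by brightfield microscopy as binary endpoints.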

Read-out in experiment [4]: Cytochrome P450 (CYP24A1_1), CYP24A1 (gene 1591)
The experiment can be described thus: LTEA_HepaRG_CYP24A1_1: Life Technologies and Expression Analysis (LTEA) Assay for Cytochrome P450 (CYP24A1_1) using HepaRG (AID 2283671; active means hit-call score of the fitted dose curve at least 0.9, where 1 is the maximum; inactive means score below 0.9). The note with it: mRNA level, 48 h; actives raise or lower the signal. In outline:
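Cultures of human HepaRG were treated in duplicate for 48 h (0.5% DMSO vehicle, highest dose 100 uM). CYP24A1 mRNA by qRT-PCR, normalized to ACTB, GAPDH, POLR2A.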

A short description of experiment [5]: STM_H9_OrnithineISnorm_perc: Stemina devTOX quickPredict H9 human embryonic stem cell (hESC)-based Assay for Ornithine (ORN) Metabolite Biomarker, Normalized (AID 2283712; active means hit-call score of the fitted dose curve at least 0.9, where 1 is the maximum; inactive means score below 0.9;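 further: ornithine released into spent medium during last day measured by mass spectrometry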). In short, it runs like this:
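UPLC-HRMS readout: endogenous ornithine EIC area / 13C-ORN internal standard, then % of 0.1% DMSO median. H9 hESCs (pluripotent), 72h exposure, re-dosed with fresh media q24h; last 24-h spent media, deproteinized in 40% acetonitrile.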

The nature of experiment [6]: STM_H9_CystineISnorm_perc: Stemina devTOX quickPredict H9 human embryonic stem cell (hESC)-based Assay for Cystine (CYSS) Metabolite Biomarker, Normalized (AID 2283713; active means hit-call score of the fitted dose curve at least 0.9, where 1 is the maximum; inactive means score below 0.9). In short, it runs like this: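 UPLC-HRMS read-out: endogenous cystine peak area in spent medium, normalized to isotope-labeled internal standard and to median of 0.1% DMSO controls. Pluripotent H9 cells, 72h exposure, daily medium/compound replenishment; medium from last 24h sampled.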

A short description of experiment [7]: STM_H9_OrnCyssISnorm_ratio: Stemina devTOX quickPredict H9 human embryonic stem cell (hESC)-based Assay for Ornithine (ORN):Cystine (CYSS) Ratio (AID 2283714). In outline: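 H9 hESC, 72h, q24h re-dose; last-day media → acetonitrile deproteinization → UPLC-HRMS. ORN:CYSS ratio from isotope-normalized EIC areas, vs 0.1% DMSO; MTX references on each plate.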
Experiment [8] can be described thus: CEETOX_H295R_MTT_cell_viability: Viability Assessment in the CeeTox HT-H295R MTT Assay (AID 2283718; active means hit-call score of the fitted dose curve at least 0.9, where 1 is the maximum; inactive means score below 0.9;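 further: curve fitted both ways so AC50 may mark viability loss or gain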). In short, it runs like this:
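H295R cells prestimulated 48 h with 10 uM forskolin, then exposed 48 h to test chemical (0.1% DMSO final). Viability by MTT (0.5 mg/ml, 4 h, 37 C), absorbance 570/650 nm; percent change versus DMSO, bidirectional fit.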

The nature of experiment [9]: ArunA_CellTiter_hNP: Viability Assessment in the ArunA Biomedical's Oris Neural Crest (hNC) Cell Migration Assay (AID 2283753). In outline:
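Viability read with CellTiter 96 Aqueous One after 72 h chemical exposure of human hNP1 neuroprogenitors, which were plated on Matrigel in LIF/bFGF medium 16 h beforehand. Endpoint fitted in positive direction relative to DMSO.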

As for `Cc1ccccc1N`, the result in experiment [1], in experiment [2] and in experiment [3] was inactive.

A word on the AC50: it is the concentration at which the activity in the assay is half-maximal. Regarding `Oc1cccc2cccnc12`, the concentration at half-maximal activity (AC50) is 15.8 µM (active) and 53.8 µM (active) in experiment [1]; 39.6 µM (active) in [3]. The result in experiment [2] and in [4] was inactive.

As for `CC(C)(C)c1cc(O)ccc1O`, the half-maximal activity concentration (AC50) in [1] is 85.6 µM (active) and 25.9 µM (active) and 27.6 µM (active); in experiment [3], 16.8 µM (active). In addition, the outcome in experiment [1], in experiment [2], in [5], in [6] and in experiment [7] was inactive.

Consider `CC(C)(C)CC(C)(C)c1ccc(O)cc1`, for which the AC50 in experiment [1] is 9.53 µM (active). For the same compound, the outcome in experiment [2] and in experiment [3] was inactive.

Regarding `C[C@H]1CCCC(=O)CCC/C=C/c2cc(O)cc(O)c2C(=O)O1`, the figures for the concentration at half-maximal activity (AC50) in experiment [1] and in experiment [8] were 89.2 µM (active) and 69.8 µM (active), respectively.

`NC(=O)O`: the call in experiment [2], in [4] and in experiment [3] was inactive.

Turning to `CCCCCCCCSC(=O)Oc1cc(Cl)nnc1-c1ccccc1`, the compound was classed as inactive in [1].

As to `CC(C)(c1ccccc1)c1ccc(O)c(C(C)(C)c2ccccc2)c1`, the concentration at half-maximal activity (AC50) in [1] was 5.35 µM (active). The call in experiment [2] and in [3] was inactive.

For `Cc1ccc(N)cc1Cl`, in experiment [1], the AC50 was 18.4 µM (active).

With `ClC1(Cl)C2(Cl)C3(Cl)C4(Cl)C(Cl)(Cl)C5(Cl)C3(Cl)C1(Cl)C5(Cl)C24Cl` (stereo unspecified), the outcome in experiment [2], in experiment [4], in experiment [5], in experiment [6], in experiment [3] and in experiment [9] was inactive. Also, the half-maximal activity concentration (AC50) in [7] was 0.346 µM (active).

Consider `CCOP(=S)(OCC)Oc1nc(Cl)c(Cl)cc1Cl`, for which the AC50 was 17.9 µM (active) in experiment [1] and 93.2 µM (active) in [8]. For the same compound, the compound was classed as inactive in [2] and in experiment [3].

With `C=C(C)C(=O)[O][Sn]([CH2]CCC)([CH2]CCC)[CH2]CCC`, the outcome in [2] was inactive. The half-maximal activity concentration (AC50) in [5] is 0.494 µM (active); in [6] it was 0.266 µM (active); in experiment [7] it was 0.441 µM (active); in experiment [3], 1.54 µM (active).

As for `O=C(O)C(F)(F)C(F)(F)C(F)(F)C(F)(F)C(F)(F)C(F)(F)C(F)(F)C(F)(F)C(F)(F)C(F)(F)F`, the outcome in experiment [2], in experiment [4] and in [3] was inactive.

These data come from PubChem BioAssay (EPA / NIEHS).
